Compound activity (PubChem)
The entries come from a sample that favours hits as a whole.
Pf Dd2 inh = Plasmodium falciparum Dd2 growth inhibition. P. falciparum Dd2 growth, SYBR Green, 72 h. Potency, µM (titrated, usually from 28.9 µM), for the others: at the top dose activity, negative = inhibition, actives largely listed as inhibitors. AID 1347417. 120,000 tested, 4.3% active; active = well fitted inhibition curve with a large enough effect;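 note: plate controls were DMSO vehicle for no effect and reference drug for full effect; nearly all actives have a fitted effect of over 65% in size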
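Readout: SYBR Green fluorescence, 485 nm excitation, 535 nm emission, after ~16 h lysis at 37C. Before that, Dd2-infected red cells (2.5% hematocrit) grew 72 h with compound, 29 uM top final concentration.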
The depositor's hits bear a star; i = inactive; [ ] = dose if it differs, or a comment. Potency is the fitted concentration of half-maximal effect.

SMILES	Pf Dd2 inh
CCOC(=O)c1c(NC(=O)C2c3ccccc3Oc3ccccc32)sc2c1CCC(CC)C2 (stereo not drawn)	-3%
Cc1nc(CN2C[C@H](C(=O)N3CCN(CCO)CC3)C[C@@H]2c2ccc(F)cc2)cs1	-8%[44.1 µM]
Cc1cc(C(=O)N2C[C@@H](COc3ccccc3)[C@H](C(N)=O)C2)c(C)o1	-2%
Cc1ccc(C(=O)N2CCC(Cn3c(C)cnc3C3CCC3)CC2)cn1	-8%
Cc1noc([C@@H]2CN(C(=O)CN3CCCCCC3)C[C@H]2CO)n1	3%
Cc1cn2nc(C(=O)N3CCC(NC(=O)c4ccc(F)c(F)c4)CC3)cc2c(=O)[nH]1	-16%
OCC(O)CNc1nccc(C2(c3ccccc3Cl)CCNCC2)n1 (stereo not drawn)	-14%
COCCOCC1(CNCc2c(C)noc2C)C[C@@H](O)[C@@H](O)C1 (stereo partly drawn)	0%[44.1 µM]
CN(C)C(=O)N1Cc2ccccc2OC2(CCN(C(=O)c3ccnc(N)c3)CC2)C1	32%
O=C(Nc1sc2c(c1C(=O)Nc1ccccc1Cl)CCCC2)c1ccccc1F	4%
Cn1cncc1C(=O)N1CCCn2ccnc2C1c1ccccc1 (stereo not drawn)	-6%
O=C(CCCc1ccccc1)NCc1nnc2c(-c3nc(C4CC4)no3)cccn12	-1%
CCOc1ccc(-c2cn3c(n2)sc2cc(C(=O)NCCc4ccc(OC)cc4OC)ccc23)cc1	5.6µM*
COc1cccc(N2C(=O)NC(=NC3CCCC3)C23CCCN(Cc2ccc(N(C)C)cc2)C3)c1 (stereo not drawn)	11µM*
Cc1cc(C(=O)N2CCC3(CC2)CC(N(Cc2ccc(F)cc2)C2CC2)CCO3)n(C)n1 (stereo not drawn)	i
Cn1ncc(N2CCC(NC(=O)Cc3ccc(F)cc3)CC2)cc1=O	-11%
COc1ccc2c(c1)OCC(CNC(=O)c1ccc(-c3nnn(C)n3)cc1)C2 (stereo not drawn)	2%
O=C(C1CC2(CCNCC2)CN1)N1CCCN(Cc2ccc(F)cc2)CC1 (stereo not drawn)	-18%
O=C(CN1C(=O)NC(c2ccc(Cl)cc2)C2=C1COC2=O)Nc1cccc(F)c1 (stereo not drawn)	i
COCCN1C(=O)c2ccccc2C(C(=O)NCc2ccc(F)cc2)C12CCCC2 (stereo not drawn)	-19%
CCCn1cc(-c2ccncc2)cc1C(=O)N1CCN(c2ccccc2OC)CC1	4µM*
CC(Cn1cccn1)C(=O)N1CCC2(CC1)Nc1ccccc1NC2=O (stereo not drawn)	-3%
CCC(=O)Nc1ccccc1-c1nc2ccccc2n(C(C)C(=O)Nc2ccc(OC)cc2)c1=O (stereo not drawn)	10µM*
CN(C)c1ccc(-c2nnc([C@H]3CCN(Cc4ccccc4F)C3)o2)cc1	-7%[44.1 µM]
COc1ccc(C(=O)Nc2cc(C(C)C)c(O)c(S(=O)(=O)c3ccc(OC)cc3)c2C)cc1	i
SMILES	Pf Dd2 inh
Cc1ccc(S(=O)(=O)N2CCC(CC(=O)NCc3ccccc3)C2)cc1F (stereo not drawn)	i
CCC(C(=O)NCc1nnc2c(-c3nc(C(C)C)no3)cccn12)c1ccccc1 (stereo not drawn)	i
Cc1ncoc1C(=O)N1CCC(N2CC(OCC3CC3)C23CCOCC3)CC1 (stereo not drawn)	-7%
CN(Cc1cnc(N)nc1)C(=O)C(c1cccc(F)c1)N(C)C (stereo not drawn)	8%
COc1cc2c(C(=O)N(C)c3cccc(C(F)(F)F)c3)cn(CC(C)C)c(=O)c2cc1OC	-17%
NC1CCCN(c2cc(N3CCCC3)ncn2)C1 (stereo not drawn)	-6%[5.79 µM]
CCc1ccc(C2=C(C)C(N3CCC(C(=O)Nc4cccc(OC)c4)CC3)=NS2(=O)=O)cc1	i
CN(C)C[C@@H]1CN(c2ncccn2)C[C@H]1NC(=O)c1ccccc1Cl	-16%
Cc1ccc(C2Cn3cnc(C(=O)N4CCC(C(=O)NCc5ccccc5Cl)CC4)c3CO2)cc1 (stereo not drawn)	i
CN(Cc1ccc(F)cc1)CC1CCCCC1	23%[44.1 µM]
CCN(CC)S(=O)(=O)c1cccc(C(=O)Nc2ccccc2C(=O)Nc2ccc(OC)cc2)c1	7.1µM*
O=C(NC1CCCC1)c1ccc2c(=O)n(Cc3ccccc3)c(SCc3ccccc3)nc2c1	21%
COc1cc(OC)cc(-c2nc3nc(C)c(CCC(=O)Nc4cc(C)cc(C)c4)c(C)n3n2)c1	8.9µM*
COc1cccc(-c2cc3c(=O)n(CCNC(=O)c4ccc(Cl)cc4)ccn3n2)c1	12%
COc1ccc2c(=O)n(CC(=O)N(C)Cc3cc(C)no3)ccc2c1OC	5%
CNCc1cn(C[C@H]2O[C@@H](CC(=O)N3CCC[C@@H]3COC)[C@H](O)[C@@H]2O)nn1	45%[44.1 µM]
CC(C)CCN1CCC(N2CCN(C(=O)CCc3ccccc3)CC2)C1=O (stereo not drawn)	-21%
CCCNC(=O)CC(c1ccccc1OC)c1c[nH]c2c(CC)cccc12 (stereo not drawn)	i
O=C(c1ccsc1)N1CCC2(CC1)CC(N(Cc1ccc(F)cc1)C1CC1)CCO2 (stereo not drawn)	8.9µM*
